Gal4-VP16 FLuc: counter-screen for ROR gamma inhibitors: Gal4-VP16 reporter. Drosophila S2 Gal4-VP16 UAS-luciferase, luminescence, 20 h. Potency, µM (series often up to 53.6 µM), inactives show at the top dose activity, negative = inhibition, most hits filed as inhibitors. 3.5% of 310,000 active. AID 2546;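 further: Gal4-VP16 expression switched on by copper sulfate through the metallothionein promoter; on the % scale 0 is the no-effect control and ±100 the full control effect; nearly all actives have a fitted effect of over 50% in size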
uPA surface inh: cell surface uPA generation inhibition. Potency, µM (titrated, usually from 38.3 µM), inactives show top-dose activity change, negative = inhibition, hits mostly inhibitors. cell surface uPA generation assay, qHTS. 0.31% of 330,000 active. AID 540303; active means well fitted inhibition curve with a large enough effect; inconclusive means small, poorly fitted or top-dose-only effect; inactive means no such curve, though single readings can be large or run the other way; tested in mouse RAW 264.7 cells; further: on the % scale 0 is the no-effect control and ±100 the full control effect; nearly all actives have a fitted effect of over 55% in size
Chronic BCR inh: inhibitors of chronic active B-cell receptor signaling; ABC-DLBCL IkBa-CBG/CBR reporter, luminescence ratio, 4 h; Potency, µM (top dose mostly 46.1 µM), for the others: top-dose activity change, negative = inhibition, usual class: inhibitors; 0.05% of 340,000 active; AID 493014; active means well fitted inhibition curve with a large enough effect in the signal ratio, with a control signal flat, not every such curve was filed as active; inconclusive means small, poorly fitted or top-dose-only effect, or effect the other way, or a change in a side signal; the % refers to the signal ratio;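 further: plate controls were basal doxycycline-induced cells for no effect and cells given 10 µM MG132 for full effect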
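TMD8 ABC-DLBCL cells carrying doxycycline-inducible green luciferase fused to IkappaBalpha plus unfused red luciferase were exposed to compounds (up to 46 uM) for 4 hrs at 37C. Activity came from the overlap-corrected green/red luminescence ratio.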
RORg inh: inhibitors of mouse ROR gamma transcriptional activity | Drosophila S2 Gal4-RORgamma UAS-luciferase reporter, 20 h | AID 2551 | P51450 | 5.4% of 310,000 active | Potency, µM (titrated, usually from 53.6 µM), for inactives: at the top dose activity change, negative = inhibition, hits mostly inhibitors; further: on the % scale 0 is the no-effect control and ±100 the full control effect; nearly all actives have a fitted effect of over 60% in size
Target sequence (P51450 whole entry, looked up, the tested form may be a part): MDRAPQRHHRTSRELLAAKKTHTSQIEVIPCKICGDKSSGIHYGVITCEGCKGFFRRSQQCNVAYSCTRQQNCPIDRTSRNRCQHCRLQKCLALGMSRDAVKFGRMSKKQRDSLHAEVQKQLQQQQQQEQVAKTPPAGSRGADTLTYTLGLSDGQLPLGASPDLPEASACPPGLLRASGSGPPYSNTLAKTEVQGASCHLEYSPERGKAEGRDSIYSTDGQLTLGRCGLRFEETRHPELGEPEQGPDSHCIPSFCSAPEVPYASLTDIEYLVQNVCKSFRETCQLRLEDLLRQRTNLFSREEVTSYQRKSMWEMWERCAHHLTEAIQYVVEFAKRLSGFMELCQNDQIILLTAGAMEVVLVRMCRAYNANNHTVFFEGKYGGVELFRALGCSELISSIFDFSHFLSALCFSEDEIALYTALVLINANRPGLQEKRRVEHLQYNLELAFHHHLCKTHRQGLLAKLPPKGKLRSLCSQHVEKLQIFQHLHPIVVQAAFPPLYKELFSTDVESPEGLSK
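Luciferase reporter read in Schneider cells carrying Gal4-RORγ (mouse) and UAS-Photinus luciferase; cells given compound 1 h before 700 uM copper sulfate induction, then incubated 20 h at ambient temperature.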
Integrin act MD: activates integrin-mediated alleviation for muscular dystrophy. alpha7betagal myoblasts, beta-gal FDG fluorescence, 48 h. Potency, µM (top dose mostly 38.3 µM), for inactives: at the top dose activation, actives largely listed as activators. 0.064% of 350,000 active;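 further: 100% = response of the positive control SU9516; nearly all actives have a fitted effect of over 60% in size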
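alpha7betagal+/- myoblasts (passage 13, 250/well) treated 48 h at 37C with compounds at 1:260 dilution of DMSO stock. Lysed, then beta-galactosidase activity read as FDG fluorescence (ex 480/em 540) after 30 min, with pre-read for autofluorescence.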
Mito fusion yeast: mitochondrial division inhibition or fusion activation | S. cerevisiae fusion-defective mutant growth rescue, CellTiterGlo 48 h | Potency, µM (top dose mostly 46.1 µM), without a hit: at the top dose growth rescue (activation), most hits filed as activators | 0.23% of 320,000 active; further: % of control where 0% means no effect; nearly all actives have a fitted effect of over 45% in size
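S. cerevisiae fusion-defective temperature-sensitive mutants (e.g. fzo1-1, mgm1-5) grown 48 h at 37C in YPEG (ethanol/glycerol non-fermentable) medium with 23 nl compound per well; growth rescue read as CellTiterGlo luminescence.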
Starred values were filed as active, the others as inactive; ? = inconclusive; . = no result given; [ ] = another dose, or the depositor's remark. Compounds with a hit are over-represented: about 5.5% of the library has one in this group of screens. Unless noted, the call rests on the fitted dose curve; in most records, active means well fitted curve in the direction sought with a large enough effect; inconclusive means small, poorly fitted or top-dose-only effect, or another doubt; inactive means no such curve, though single readings can be large; an effect the other way counts as inactive or inconclusive. Potency means the concentration at half of the fitted maximal effect.

SMILES	Gal4-VP16 FLuc	uPA surface inh	Chronic BCR inh	RORg inh	Integrin act MD	Mito fusion yeast
c1ccc(-c2nnnn2-c2ccccc2)cc1	-8.3%	6.4%	-3.3%	18.4%	35.0%	-1.6%
Cc1ccc(C(=O)Nc2cccc(NC(=O)c3cccs3)c2)c(C)c1	22.3%	12.6µM*	?	73.3%	-2.9%	-1.5%
Cc1ccc(C2=NNC(c3cccc(F)c3)S2)cc1 (stereo not given)	7.08µM*	?	?	6.31µM*	10.8%	2.5%
Cc1cccc(Cn2cccc2/C=C2/C(=N)N3C=CSC3=NC2=O)c1	7.94µM*	-1.5%	?	8.91µM*	-12.3%	-1.8%
CC1=NN(C(=O)COc2cc(C)ccc2C(C)C)C(O)(c2ccccc2)C1 (stereo not given)	17.8µM*	0.0%	-15.0%	11.2µM*	-12.2%	9.0%
COC(=O)c1[nH]c2c(c1C)C(=O)CC(c1cc(OC)ccc1OC)C2 (stereo not given)	-0.5%	5.62µM*	-4.1%	14.9%	7.5%	-1.4%
Nc1c(C(=O)Nc2ccccc2)c2nc3ccccc3nc2n1CCCN1CCOCC1	?	2.6%	10.5%	11.2µM*	-78.3%	-20.3%
Cc1cc(C)nc(/N=C(\N)N(Cc2ccccc2)Cc2ccccc2)n1	-8.9%	-6.6%	-1.0%	11.2µM*	-19.4%	-1.3%
COc1cccc(CNC(=O)c2cc3c(C)nc4ccccc4c3o2)c1	?	?	?	32.0%	17.8%	7.2%
O=C(CC1CCCCC1)Nc1nc2ccccc2s1	1.2%	-2.3%	6.9%	-11.4%	?	0.2%
COc1ccc(S(=O)(=O)N2CCCC2CNC(=O)C(=O)Nc2cccc(F)c2)cc1 (stereo not given)	.	0.6%	-1.8%	.	-15.2%	3.6%
Cc1ccnc(NC(=O)COc2ccccc2[N+](=O)[O-])c1	?	.	1.2%	11.2µM*	.	-2.2%
Cc1ccc(Sc2ccc(NC(=O)CCl)cc2)cc1C	?	12.6µM*	?	?	-54.0%	14.1µM*
CCc1ccc(NC(=O)NCC2CCN(Cc3cccc(Cl)c3)CC2)cc1	3.9%	-26.9%	-0.7%	-29.4%	0.0%	-29.1%
COc1ccccc1NC(=S)N(C(C)C)C(C)c1ccccn1 (stereo not given)	-3.6%[10 µM]	3.5%	-0.2%	12.6µM*	11.9%	19.5%
CC(C(=O)NCCCc1ccccc1)n1cccc1C(=O)c1ccccc1 (stereo not given)	7.2%	5.0%	1.9%	0.2%	-1.8%	22.4µM*
COc1cc(-c2noc(C)c2C#CCO)cc(OC)c1OC	2.9%	0.4%	?	-4.9%	-4.7%	-1.2%
CCCCCCCCn1c2c(c(=N)c3ccccc31)CCC2	-6.9%	-16.5%	12.2%	-0.3%	?	6.6%
CCOc1cc(CNn2cn[nH]c2=S)cc(Cl)c1OCc1ccccc1F	6.31µM*	1.7%	-9.8%	7.94µM*	18.4%	?
CC(=O)SC1CC(=O)N(c2ccc(C(C)(C)C)cc2)C1=O (stereo not given)	?	-1.6%	-24.1%	7.08µM*	-18.0%	-2.4%
CC1CCCC(C)N1C(=O)COC(=O)c1nn(C)c(=O)c2ccccc12 (stereo not given)	0.3%	-6.8%	-0.3%	2.2%	-31.8%	4.4%
Cc1n[nH]c(=S)n1/N=C/c1ccccc1OCc1ccc(Cl)cc1Cl	7.08µM*	1.0%	9.1%	2.82µM*	10.0%	-1.4%
O=C(CCC1N=C2c3ccccc3N=C(SCc3ccccc3F)N2C1=O)NCc1ccccc1 (stereo not given)	.	.	-10.7%	.	.	.
CCOC(=O)c1sc(NC(=O)Nc2ccccc2)cc1C	2.51µM*	-7.1%	?	5.01µM*	-55.4%	22.0%
